# Data reported in PubChem BioAssay (NCI).
# The panel holds about 79,000 compounds, 15% with a hit somewhere; the sample as a whole holds those more often. Unmarked numbers belong to inactive results. Active and inactive are the calls of the source. Rule as the data show it: active = growth inhibition above about 70%; inactive = the rest.
# Columns and labels:
# [1] = NCI Yeast Anticancer Drug Screen. Data for the rad50 strain (AID 155);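 also: 0% = growth of vehicle-only cultures of the same strain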; settings: S. cerevisiae rad50 strain growth inhibition, active compounds read high
# Method in brief: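 A DNA repair-deficient yeast mutant serves as the test organism; compound-induced growth inhibition is calculated against vehicle-treated cells.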
# [2] = NCI Yeast Anticancer Drug Screen. Data for the mec2-1 strain (AID 157); settings: S. cerevisiae mec2-1 strain, active compounds read high
# Method in brief: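 Each compound was tested on mec2-1 yeast, a strain altered in DNA damage repair or cell cycle control. Growth inhibition is reported relative to vehicle.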
# [3] = NCI Yeast Anticancer Drug Screen. Data for the sgs1 mgt1 strain (AID 161);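 also: 0% = growth of cultures given vehicle only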; settings: S. cerevisiae sgs1 mgt1 strain, active compounds read high
# Method in brief: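 Read-out: growth inhibition vs vehicle controls. Cells: mutant yeast strain deficient in DNA damage repair.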
# [4] = NCI Yeast Anticancer Drug Screen. Data for the cln2 rad14 strain (AID 165);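 also: 0% = growth equal to vehicle treated cultures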; settings: S. cerevisiae cln2 rad14 strain, active compounds read high
# Method in brief: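 Test compounds were added to cln2 rad14 yeast cultures; inhibition of growth was then determined by comparison with vehicle treatment.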
# [5] = NCI Yeast Anticancer Drug Screen. Data for the bub3 strain (AID 167); settings: S. cerevisiae bub3 mutant strain, active compounds read high
# Method in brief: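 Inhibition values come from growth of compound-treated mutant yeast normalised to vehicle-treated controls.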
# [6] = NCI Yeast Anticancer Drug Screen. Data for the mlh1 rad18 strain (AID 175); settings: S. cerevisiae mlh1 rad18 strain growth inhibition, active compounds read high
# Method in brief: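 Inhibition values reflect reduced growth of mutant yeast versus vehicle-treated controls following compound exposure; the mutations affect DNA damage repair.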
# [7] = at 5.0 µM (retest, dose inferred, filed as 0.5)
# [8] = at 50.0 µM (retest, dose inferred, filed as 5.0)
Structure (SMILES),"growth inhibition [1, 7]","growth inhibition [1, 8]",growth inhibition ([1]; at 50.0 µM),"growth inhibition [2, 7]","growth inhibition [2, 8]",growth inhibition ([2]; at 50.0 µM),"growth inhibition [3, 7]","growth inhibition [3, 8]",growth inhibition ([3]; at 50.0 µM),"growth inhibition [4, 7]","growth inhibition [4, 8]",growth inhibition ([4]; at 50.0 µM),"growth inhibition [5, 7]","growth inhibition [5, 8]",growth inhibition ([5]; at 50.0 µM),"growth inhibition [6, 7]","growth inhibition [6, 8]",growth inhibition ([6]; at 50.0 µM)
Oc1c(Br)cc(Br)cc1-c1ccccc1,0%,99% (active),98.1% (active),9%,100% (active),99.5% (active),2%,99% (active),99.5% (active),-5%,100% (active),99.2% (active),-5%,100% (active),99.3% (active),-8%,99% (active),99.3% (active)
Cc1ccc(C)c(C2CCCCC2O)c1 (stereo not given),-1%,-80%,4.5%,-8%,-25%,-11.7%,-1%,-23%,-9.1%,9%,-5%,71.5% (active),-13%,-87%,51.1%,0%,-40%,-16.1%
Oc1ccc(Cc2ccccc2)cc1Cl,-1%,74% (active),47.5%,-2%,72% (active),41.7%,-2%,78% (active),42.8%,-4%,47%,95% (active),-6%,54%,97.7% (active),-1%,85% (active),41.6%
CC(=O)OC1CCCCCCCCCCC12OCCO2 (stereo not given),23%,96% (active),30%,5%,98% (active),63%,20%,99% (active),73.5% (active),1%,96% (active),63.6%,1%,96% (active),83% (active),10%,96% (active),92% (active)
O=C(O)/C=C/C(=O)c1ccccc1,7%,76% (active),15.1%,5%,72% (active),57.5%,3%,66%,46.3%,-3%,13%,3.6%,-6%,71% (active),67.2%,6%,80% (active),72% (active)
N#CCCN(C(=S)Nc1cccc(C(F)(F)F)c1)C1CCCCC1,-1%,69%,75.3% (active),3%,87% (active),75% (active),-1%,87% (active),82.4% (active),-1%,46%,41.1%,1%,81% (active),76.2% (active),1%,89% (active),61.2%
O=C(Nc1cccc(Cl)c1)OCCN(CCOC(=O)Nc1cccc(Cl)c1)C(=O)Nc1cccc(Cl)c1,31%,76% (active),77.8% (active),27%,80% (active),51.4%,36%,83% (active),90.9% (active),54%,77% (active),90.4% (active),53%,79% (active),80.4% (active),62%,81% (active),83.2% (active)
c1cc[c]([Sn]([O]c2cccc3cccnc23)([c]2ccccc2)[c]2ccccc2)cc1,99% (active),21%,89.5% (active),100% (active),10%,92.2% (active),100% (active),30%,89.6% (active),99% (active),11%,85.8% (active),99% (active),63%,90.8% (active),100% (active),14%,93% (active)
CC(=O)Nc1nc(Cl)c2ncn(C3CC(OC(=O)c4ccc(C)cc4)C(COC(=O)c4ccc(C)cc4)O3)c2n1 (stereo not given),-3%,0%,53.1%,0%,6%,27.4%,57%,3%,60.1%,-2%,0%,63.4%,0%,-2%,33.2%,-20%,0%,48.6%
CCCCCCCCCCCCCCCC[N+](C)(C)c1ccccc1,98% (active),98% (active),91.1% (active),98% (active),99% (active),90.7% (active),99% (active),99% (active),90.4% (active),98% (active),99% (active),86.2% (active),99% (active),99% (active),92.8% (active),98% (active),98% (active),92.2% (active)
O=[N+]([O-])c1ccc2nc(-c3ccc(Cl)cc3)[nH]c2c1,0%,91% (active),71.5% (active),-1%,89% (active),72.8% (active),-2%,89% (active),75.4% (active),-6%,83% (active),72.6% (active),1%,95% (active),81.9% (active),-15%,94% (active),78.8% (active)
COC(=O)C1=C(C(=O)OC)C2(C)OC1C(=O)C21CC1 (stereo not given),15%,85% (active),88.3% (active),18%,94% (active),84.6% (active),23%,94% (active),86.8% (active),6%,70% (active),76.2% (active),20%,91% (active),93.6% (active),18%,94% (active),94.5% (active)
ON1CCc2c([nH]c3ccccc23)C1c1ccc(Cl)cc1 (stereo not given),-8%,93% (active),54.5%,-9%,91% (active),34.4%,1%,98% (active),85.4% (active),-8%,88% (active),55.7%,-6%,96% (active),40.1%,-2%,96% (active),79.2% (active)
Cc1c2cnccc2c(C)c2c1c1ccccc1n2CCCN,22%,73% (active),91.7% (active),14%,33%,67.6%,5%,50%,77.3% (active),17%,32%,72.3% (active),29%,35%,84.6% (active),16%,58%,82.1% (active)
CN(C)c1ccc(/C=C(\C#N)c2cccc(Cl)c2)cc1,1%,-8%,16.7%,-1%,1%,18%,4%,12%,10.8%,-3%,-25%,69.4%,5%,14%,13.7%,-3%,-11%,-4.75%
CCOc1cc(C(c2ccc(N(C)C)cc2)c2ccc(N(C)C)cc2)ccc1O,-1%,26%,36.2%,-1%,52%,44.8%,0%,54%,74.2% (active),2%,52%,84.1% (active),8%,79% (active),79.4% (active),0%,42%,59.5%
O=C1/C(=C/c2cccc(Br)c2)CCc2ccccc21,1%,26%,66.3%,8%,49%,18.4%,13%,58%,61.4%,-5%,16%,22.4%,44%,82% (active),74.6% (active),13%,64%,65.8%
CN(C)Cc1ccc2c(c1)c1c(n2Cc2ccccc2)CCCC1,-2%,94% (active),84.3% (active),-7%,84% (active),70.2% (active),-4%,20%,90.4% (active),-5%,96% (active),86.7% (active),-8%,96% (active),97.9% (active),3%,97% (active),97.7% (active)
O=C1CNC(=O)c2cc(N=Cc3cc(Br)ccc3O)ccc2N1,10%,95% (active),82% (active),8%,98% (active),62%,13%,96% (active),93.5% (active),2%,30%,22.6%,-1%,95% (active),43.4%,12%,97% (active),71.9% (active)
CCc1[nH]c2ccccc2c1C(c1c(CC)[nH]c2ccccc12)C1CCCCC1=O (stereo not given),1%,91% (active),93.2% (active),-8%,97% (active),88.8% (active),-10%,96% (active),92.2% (active),0%,95% (active),95.2% (active),0%,95% (active),79.8% (active),-9%,97% (active),95.6% (active)
